Laboratory results as given in PubChem BioAssay AID1903 (Southern Research Specialized Biocontainment Screening …, 2009).
Hit rate of the full screen: of about 310,000 compounds, about 1,200 (0.39%) were called active. How the calls were made is not given here. A selection follows. Potency and affinity values are given separately.

target: Large T antigen (Simian virus 40) (UniProt P03070); test: SV40 large T antigen inhibitors, biochemical (AID 1903); conditions: SV40 large T antigen ATPase/helicase inhibition assay; at 20 µM; hits give high values
Sequence (P03070 whole entry, looked up): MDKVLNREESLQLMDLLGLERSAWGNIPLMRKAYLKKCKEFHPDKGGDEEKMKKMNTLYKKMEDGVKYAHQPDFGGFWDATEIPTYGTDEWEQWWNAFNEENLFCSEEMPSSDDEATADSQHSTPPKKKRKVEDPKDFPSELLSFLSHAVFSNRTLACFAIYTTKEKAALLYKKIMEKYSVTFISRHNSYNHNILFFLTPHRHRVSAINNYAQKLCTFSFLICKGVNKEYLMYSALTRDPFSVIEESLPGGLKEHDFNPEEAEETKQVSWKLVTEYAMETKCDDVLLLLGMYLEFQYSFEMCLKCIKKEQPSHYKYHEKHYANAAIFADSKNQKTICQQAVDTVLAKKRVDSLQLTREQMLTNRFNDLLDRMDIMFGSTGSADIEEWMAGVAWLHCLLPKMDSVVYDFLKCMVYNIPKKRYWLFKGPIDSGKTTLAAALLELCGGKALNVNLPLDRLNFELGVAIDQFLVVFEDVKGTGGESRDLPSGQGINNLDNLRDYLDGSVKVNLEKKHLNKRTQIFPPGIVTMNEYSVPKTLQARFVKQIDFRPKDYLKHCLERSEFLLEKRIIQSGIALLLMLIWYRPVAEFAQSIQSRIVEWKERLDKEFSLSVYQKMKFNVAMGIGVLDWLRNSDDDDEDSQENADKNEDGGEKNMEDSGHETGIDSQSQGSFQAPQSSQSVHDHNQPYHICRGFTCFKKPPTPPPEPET

inhibition, inactive:
CC(=O)c1c(C)[nH]c(C(=O)OC2CCCCC2=O)c1C (stereo not drawn) 6.27%
Cc1ccsc1C=Nc1c(C)n(C)n(-c2ccccc2)c1=O 4.72%
COCCNC(=O)C(c1ccco1)N(C(=O)Cn1nnc2ccccc21)c1ccccc1C (stereo not drawn) 2.93%
Cc1ccc(CN2CC(C(=O)N(C)CC(=O)Nc3cccc(F)c3)CC2=O)cc1 (stereo not drawn) 25.6%
CC(CC(=O)N(C)c1c(N)n(Cc2ccccc2)c(=O)[nH]c1=O)c1ccccc1 (stereo not drawn) 12.7%
COc1ccccc1CNc1nc(S(=O)(=O)c2ccccc2)c(Cl)s1 21.1%
O=C(NC1CCCCC1)C(c1ccco1)N(CCc1ccccc1)C(=O)C(F)(F)F (stereo not drawn) 9.43%
COC(=O)c1cccc(NC(=O)c2cnn(C)c2)c1 3.5%
Cc1cc(Br)cc(C=Nc2ccc(N3CCOCC3)cc2)c1O 19.2%
CN(C)c1nc(N/N=C/c2c[nH]c3ccccc23)nc(N2CCOCC2)n1 27.1%
Oc1c(Br)cc(Cl)cc1C=Nc1ccc(N2CCOCC2)cc1 17.2%
Oc1c(Cl)cc(Cl)cc1C=Nc1ccc(N2CCOCC2)cc1 15.7%
Oc1cc(Br)ccc1C=Nc1ccc(N2CCCCC2)cc1 10.6%
C(=N\Nc1nc(Nc2ccccc2)nc(N2CCOCC2)n1)/c1c[nH]c2ccccc12 5.43%
O=C1[C@H]2[C@@H](c3ccc(Cl)cc3)N3C(=O)N(c4cccc(Cl)c4)C(=O)[C@@]3(Cc3ccccc3)[C@H]2C(=O)N1C1CCCCC1 6.67%
Cc1ccc(S(=O)(=O)N2CCN(S(=O)(=O)c3ccc4c(c3)OCCO4)CC2)cc1 2.43%
O=C(C1CCN(C2CC(=O)N(c3ccc(F)cc3)C2=O)CC1)N1CCOCC1 (stereo not drawn) 6.36%
COc1ccccc1N1CCN(C(CNS(C)(=O)=O)c2cccnc2)CC1 (stereo not drawn) 10%
CCOC(=O)c1[nH]c(C)c(C(=O)N2CCN(c3ccc(F)cc3)CC2)c1C 27.5%
C/C(CC(=O)Nc1ccc2c(c1)OCCO2)=N\NC(=O)COc1cccc(C)c1 6.15%
O=C(COC(=O)[C@@H]1CCCN1S(=O)(=O)c1ccc(Cl)cc1)NC1CCS(=O)(=O)C1 (stereo partly drawn) 1.86%
CCOc1ccc(/C=N/NS(=O)(=O)c2ccc(C)cc2)cc1OC 12.6%
Cc1ccc(C2C3=C(CCCC3=O)Nc3[nH]c(=S)[nH]c(=O)c32)cc1 (stereo not drawn) 23.7%
COC(=O)C1=C(C)Nc2[nH]c(=S)[nH]c(=O)c2C1c1ccc(O)cc1 (stereo not drawn) 26.6%
COC1Cc2ccccc2N(C(N)=O)c2ccccc21 (stereo not drawn) 11.8%
NS(=O)(=O)c1ccc(CCNC(=O)CSc2nc3ccccc3c3nc(CCN4CCCCC4)nn23)cc1 1.71%
COc1ccc(C2=CC3=C(Br)C(=O)C(C)(OC(=O)c4cccs4)C(=O)C3=CO2)cc1 (stereo not drawn) 52.5%
COc1ccc(C2=CC3=C(Br)C(=O)C(C)(OC(=O)c4ccco4)C(=O)C3=CO2)cc1 (stereo not drawn) 50.8%
COc1ccc2oc(C)c(C(=O)NN)c2c1 28.3%
O=C(NC1CCS(=O)(=O)C1)Oc1ccccc1 (stereo not drawn) 6.71%
O=C(NC1CCS(=O)(=O)C1)Oc1ccc(Cl)cc1 (stereo not drawn) 9.05%
O=[N+]([O-])c1ccccc1-c1cc(-c2cc(Cl)ccc2O)n[nH]1 19%
O=[N+]([O-])c1ccccc1-c1cc(-c2ccccc2O)n[nH]1 5.15%
O=C(OCC(=O)N1CCN(c2ccccc2)CC1)c1cccs1 3.9%
O=C(CSc1ccc(-c2nc3ccccc3[nH]2)cn1)Nc1ccc2c(c1)OCCO2 3.79%
CCN(c1ccc(NC(=O)COC(=O)c2ccc(C)s2)cc1)C(C)C 29.8%
CCOC(=O)c1c(N)sc(N)c1C(=O)OCC 36.6%
CCOC(=O)c1c(C)[nH]sc1=S 15%
O=C(NC(=S)Nc1ccccc1[N+](=O)[O-])c1cncc(Br)c1 7.4%
CCOc1ccc(Br)cc1S(=O)(=O)Nc1ccc(C(=O)Nc2ccccc2OC)cc1 11.7%
O=[N+]([O-])c1ccc2c(c1Nc1ccccc1Cl)=NC1(CCCCC1)N=2 14.5%
CCN(CC)C(=O)C(=O)c1cccn1-c1ccc(C#N)cc1 12.2%
O=C(Nc1ccccc1)c1ccc(NCC2CCCO2)c([N+](=O)[O-])c1 (stereo not drawn) 16.3%
COc1ccc(NC(=O)NC(C)(C(F)(F)F)C(F)(F)F)cc1 1.34%
CC(NC(=O)Nc1ccccc1O)(C(F)(F)F)C(F)(F)F 10.1%
O=C(Nc1ccccc1N1CCN(C(=O)c2ccc(Cl)cc2)CC1)c1cccnc1 -3.62%
Cc1noc(C)c1CS(=O)(=O)c1ccc([N+](=O)[O-])cc1 4.7%
CC/C(=N\Nc1nncc2ccccc12)c1ccc(F)cc1 0.15%
O=C(c1ccncc1)c1ccc(N2CCN(C3CC(=O)N(Cc4cccs4)C3=O)CC2)cc1 (stereo not drawn) 4.51%
O=C1CC(N2CCN(c3ccc(F)cc3)CC2)C(=O)N1Cc1cccs1 (stereo not drawn) 7.54%
COc1cc2c(cc1NC(=O)CSc1ccc(Cl)cc1)oc1ccccc12 20.1%
Cc1ccc(C(=O)CSc2nnc(-c3cccnc3)n2N)cc1 13.6%
O=C(COC(=O)CCC(NC(=O)OCc1ccccc1)C(=O)OCC(=O)Nc1ccccc1)Nc1ccccc1 (stereo not drawn) 9.57%
O=C(O)/C=C/C(=O)Nc1ccc(-n2nccc2C(F)(F)F)cc1 22.7%
CC(/C=C1\SC(=S)N(NS(=O)(=O)c2ccccc2)C1=O)=C\c1ccccc1 28.2%
O=C1/C(=C\c2ccc(Br)cc2)SC(=S)N1NS(=O)(=O)c1ccccc1 5.34%
O=C(NN1C(=O)/C(=C/c2cccc(O)c2)SC1=S)c1ccccc1O 0.53%
O=C(NN1C(=O)/C(=C/c2ccc(O)cc2)SC1=S)c1ccccc1O 38%
CCCC1NC(=S)N(C2CCCCC2)C1=O (stereo not drawn) 1.78%
Cc1ccc(-c2cc3c(n2-c2ccc(C(=O)O)cc2)CCCC3=O)cc1 11%
Cc1ccc(-n2c(C)cc3c2CCCC3=O)cc1 17.7%
CCC(C)(C)n1nnnc1C(c1ccccc1F)N1CCC(C(N)=O)CC1 (stereo not drawn) 8.52%
O=C(COc1ccc(Cl)cc1)NCc1nnc(SCC(=O)NC2CCCC2)o1 14.1%
COc1ccc2cc(C(=O)N3CCN(c4ccccc4OC)CC3)[nH]c2c1 2.37%
Cc1ccc2[nH]c3ccccc3c(=O)c2c1 4.82%
O=c1c2ccccc2[nH]c2ccccc12 7.79%
Cc1ccc(C)c(OC(=O)c2cccnc2Cl)c1C 25.3%
CCOCCn1c(SCc2ccccc2)nc2c1c(=O)[nH]c(=O)n2C 16.9%
CCOC(=O)C1C(c2ccccc2)C(C(=O)OCC)S(=O)(=O)C(CCN(CC)CC)S1(=O)=O (stereo not drawn) 4.87%
COC(=O)Cc1nnc(SCC(=O)Nc2ccccc2)c2ccccc12 11.3%
COc1ccc(NC(=O)Cn2c3ccccc3c3nc4n(c(=O)c32)CCS4)cc1OC 10.1%
Cc1nnsc1C(=O)Nc1ccc(Cl)cc1 3.36%
O=C(Nc1ccccc1)Nc1snnc1C(=O)Nc1cccc(O)c1 10.9%
O=C(c1cc(-c2ccc(Cl)cc2)on1)N1CCOCC1 7.19%
O=C(c1nnsc1S(=O)(=O)c1ccc(Cl)cc1)N1CCOCC1 4.81%
Clc1cccc(NCc2nnc(SCc3ccc(Cl)cc3Cl)o2)c1 0.46%
COc1ccc(/C=N/NC(=O)c2ccccc2OC)cc1COc1ccccc1[N+](=O)[O-] 1.66%
CCOC(=O)c1nc(-c2ccccc2)sc1C(C)=O 13.2%
Cc1ccc(C)c(NC(=O)CN(C)C(=O)c2cc3ccccc3o2)c1 13.7%
O=[N+]([O-])c1ccc(N2CCCCC2)cn1 4.49%
O=[N+]([O-])c1cc(S(=O)(=O)Nc2ccccc2)ccc1N1CCN(c2ccc(O)cc2)CC1 17.3%
COc1ccc(N2CCN(c3ccc(C(N)=O)cc3[N+](=O)[O-])CC2)cc1 20.4%
O=[N+]([O-])c1ccc(N2CCOCC2)cn1 20.2%
CN1CCN(c2ccc(S(=O)(=O)N3CCCCC3)cc2[N+](=O)[O-])CC1 23.6%
CC(=O)c1ccc(N2CCN(c3ccc(C(N)=O)cc3[N+](=O)[O-])CC2)cc1 12.7%
CSc1ncccc1C(=O)Nc1nc(C(C)(C)C)cs1 8.58%
COc1ccc(C(CC(=O)NCc2ccccc2)C(C)C)cc1 (stereo not drawn) 6.33%
Cc1c(NC(=O)C(C)OC(=O)COc2ccccc2)c(=O)n(-c2ccccc2)n1C (stereo not drawn) 10.4%
CCCCN(CCCC)CCNC(=O)Cc1nc2c(c(=O)[nH]c(=O)n2C)n1C 3.54%
CC(NC(=O)Nc1ccc(F)cc1F)c1ccc2c(c1)OCO2 (stereo not drawn) 16.7%
CCCn1c(SCC(=O)NCc2ccc(C)cc2)n[nH]c1=O 7.77%
COc1ccc(NC(=O)CN(C)C(=O)c2cccc(S(=O)(=O)N3CCN(Cc4ccccc4)CC3)c2)cc1 8.39%
COCCn1c(SCC(=O)N2CC(C)OC(C)C2)nc2c([nH]c3ccccc32)c1=O (stereo not drawn) -1.92%
